# What was measured:
# [1] = system: Vero E6 infected with SARS-CoV-2; assay: morphology score (similarity to uninfected cells); higher = more like uninfected cells; details: 24 h
# [2] = system: Vero E6 infected with SARS-CoV-2; assay: SARS-CoV-2 infection rate relative to infected DMSO; higher = more infection, active = 60 or less; details: 24 h
SMILES,morphology score [1],SARS-CoV-2 infection rate [2]
CCCCCCCCCCCCCCCCCC(=O)OCC(O)CO (stereo not drawn) [monostearin] (10 µM),-0.0152,108% (inactive)
CC(C)N1Cc2cc(S(C)(=O)=O)ccc2N(CCN2CC=C(c3c[nH]c4cc(F)ccc34)CC2)S1(=O)=O (10 µM),0.178,97.5% (inactive)
CC(C)(C)[C@]1(O)CCN2C[C@H]3c4ccccc4CCc4cccc(c43)[C@@H]2C1 [butaclamol] (10 µM),0.273,101% (inactive)
CCC(C)C(C(=O)OCC[N+](C)(CC)CC)c1ccccc1 (stereo not drawn) [valethamate] (10 µM),0.0952,95% (inactive)
CC(C)NCC(O)COc1cccc2[nH]ccc12 (stereo not drawn) [pindolol] (10 µM),0.0938,104% (inactive)
CCO[C@@H]1OC(=O)C[C@@H]1NC(=O)[C@@H]1CCCN1C(=O)[C@@H](NC(=O)c1ccc(N)c(Cl)c1)C(C)(C)C (10 µM),0.0386,116% (inactive)
CCOC(=O)c1ncn2c1CN(C)C(=O)c1cc(F)ccc1-2 [flumazenil] (10 µM),0.0898,88.5% (inactive)
Cc1nc(Nc2n[nH]c3c2CN(C(=O)N[C@H](CN(C)C)c2ccccc2)C3(C)C)c2sccc2n1 (10 µM),-0.232,111% (inactive)
O=C1NC(=O)c2c1c(-c1ccccc1)cc1[nH]c3ccc(O)cc3c21 (0.833333 µM),0.685,93.5% (inactive)
O=C1COc2c(CCNCCN(C(=O)CCNCCc3ccc(Cl)c(Cl)c3)C3CCCCC3)ccc(O)c2N1 (10 µM),-0.232,100% (inactive)
N#Cc1ccc(C2CCCc3cncn32)cc1 (stereo not drawn) [fadrozole] (10 µM),0.114,102% (inactive)
COc1cc2c(Nc3ccc(NC(=O)c4ccccc4)cc3)ncnc2cc1OCCCN1CCOCC1 (10 µM),-0.13,108% (inactive)
O=C(CCBr)N1CC[N+]2(CC1)CC[N+]1(CCN(C(=O)CCBr)CC1)CC2 [spirobromin] (10 µM),-0.0585,112% (inactive)
CN1CCN(CC(=O)N2c3ccccc3C(=O)Nc3cccnc32)CC1 [pirenzepine] (10 µM),-0.00972,108% (inactive)
Cc1c(NC(=O)c2cc3c(s2)CCCC3)cccc1-c1cn(C)c(=O)c(Nc2ccc(C3C(=O)N(C)CCN3C)cc2)n1 (stereo in doubt) (10 µM),0.45,69% (inactive)
C[C@H](NC(=O)/C(C#N)=C/c1cccc(Br)n1)c1ccccc1 (0.833333 µM),-0.0278,118% (inactive)
C[C@@H]1Cc2c([nH]c3ccccc23)[C@@H](c2c(F)cc(/C=C/C(=O)O)cc2F)N1CC(C)(C)F (10 µM),-0.0686,105% (inactive)
O=C(O)c1cc(=O)c2c(OCC(O)COc3cccc4oc(C(=O)O)cc(=O)c34)cccc2o1 [cromoglicic-acid] (10 µM),0.204,87% (inactive)
Cc1c(C(=O)NN2CCCCC2)nn(-c2ccc(Cl)cc2Cl)c1-c1ccc(Cl)cc1 [rimonabant] (10 µM),0.17,110% (inactive)
CCOc1ccc(-c2ccc(Cn3c(CC(C)(C)C(=O)O)c(SC(C)(C)C)c4cc(OCc5ccc(C)cn5)ccc43)cc2)cn1 (0.833333 µM),0.228,118% (inactive)
CC(C)c1cccc2c1OC(C(C)C)C(=S)N2CC(=O)O (stereo not drawn) (10 µM),0.0177,102% (inactive)
CCCN1CCCC(c2cccc(O)c2)C1 (stereo in doubt) [preclamol] (10 µM),-0.1,114% (inactive)
C[C@@H](CN1CCC(n2c(=O)[nH]c3cc(Cl)ccc32)CC1)NC(=O)c1ccc2ccccc2c1 (10 µM),0.46,87% (inactive)
C[C@]12CCC(=O)C=C1CC[C@@H]1[C@@H]2[C@@H](O)C[C@@]2(C)[C@H]1CC[C@]2(O)C(=O)CO [hydrocortisone] (10 µM),-0.144,122% (inactive)
O=C(Nc1ccccc1)Nc1ccc(-c2ccc(C(=O)[C@@H]3CCC[C@@H]3C(=O)O)cc2)cc1 (10 µM),0.202,102% (inactive)
CCCCOc1ccc(OCCCN2CCOCC2)cc1 [pramoxine] (10 µM),-0.0144,106% (inactive)
C[N+]1([O-])[C@@H]2CC[C@H]1C[C@@H](OC(=O)C(CO)c1ccccc1)C2 (stereo partly drawn) [atropine-oxide] (10 µM),0.0224,106% (inactive)
CN1C(=O)N(C)C2C1N(C)C(=O)N2C (stereo not drawn) [mebicar] (10 µM),0.0884,107% (inactive)
Cc1nc2ccc(-n3ncc(C(=O)c4cc5ccccc5[nH]4)c3N)cc2[nH]1 (0.833333 µM),0.131,101% (inactive)

# Source: the supplement of paper PMC13380429
